Our source for the composite z-score and z-score values is PubChem BioAssay.

The source made the active and inactive calls.

A short description of assay [1]: small molecules captured by biotinylated probe aFSTL3 – biochemical, small-molecule microarray, fluorescence 635/667, stem cell growth factor project, primary screen (AID 1064).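 Also: measures binding of the biotinylated anti-FSTL3 antibody to printed compounds.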 The following applies: higher = more signal.
A short description of assay [2]: binders from COS7 lysate, DM2A8 probe, primary screen, torsin A project, cell lysate, small-molecule microarray, fluorescence 635/667 (AID 1065). The following applies: higher = more signal, COS7 lysate expressing mutant human TOR1A.
The nature of assay [3]: small molecules captured by biotinylated probe aFGF2 – biochemical, small-molecule microarray, fluorescence 635/667, stem cell growth factor project, primary screen (AID 1067).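 Also: measures binding of biotinylated aFGF2 protein to printed compounds on slides; z-score merges feature fluorescence and signal-to-noise across triplicate slides.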 The following applies: higher = more signal.
A short description of assay [4]: small molecules captured by biotinylated probe aFGF10 – biochemical, small-molecule microarray, fluorescence 635/667, stem cell growth factor project, primary screen (AID 1071).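 Also: score merges 667 nm spot intensity and signal to noise from triplicate slides.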 The following applies: higher = more signal.
The target of assay [5] is Neurogenic locus notch homolog protein 2 (Homo sapiens) (UniProt Q04721). The assay is described as follows: small molecules binding Notch2 protein – biochemical, small-molecule microarray, 635 nm fluorescence, stem cell growth factors, primary screen (AID 1073). The following applies: higher = more signal.
In assay [6] the target is Pro-neuregulin-1, membrane-bound isoform (Homo sapiens) (UniProt Q02297). The assay is described as follows: small molecules binding neuregulin-1 protein – biochemical, small-molecule microarray, fluorescence 635/667, psychiatric disease protein project, primary screen (AID 1075).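 Also: score combines 667 nm spot fluorescence with signal to noise.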 The following applies: NRG1 binding, 635 nm fluorescence, higher = more signal.
Assay [7] relates to Neuregulin-1 EGF-like domain. The assay is described as follows: small molecules binding NRG1 EGF domain – biochemical, small-molecule microarray, 635 nm fluorescence, primary screen (AID 1081).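 Also: binding of the protein to compounds printed on small-molecule microarray slides.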 The following applies: higher = more signal.
Assay [8] in a line: FRG1 expression reporter modulators in myotubes – cell-based, C2C12 myotubes, firefly/Renilla luciferase, luminescence, FRG1 inhibition for FSHD, primary screen (AID 1084). The following applies: FRG1 promoter luciferase, higher = more signal, called active from +8 up or from −8 down.
Assay [9] is described as follows: small molecules captured by biotinylated probe aFST – biochemical, small-molecule microarray, fluorescence 635/667, stem cell growth factor project, primary screen (AID 1086).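 Also: score merges 667 nm fluorescence with signal-to-noise of each printed compound spot.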 The following applies: higher = more signal.
The nature of assay [10]: binders of probe aHhip on microarray, primary screen, stem cell growth factor project, biochemical, small-molecule microarray, fluorescence 635/667 (AID 1087).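 Also: score merges spot fluorescence at 667nm with spot signal to noise ratio.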 The following applies: higher = more signal.
The subject of assay [11] is PRMT1 (protein arginine N-methyltransferase 1). The assay is described as follows: small molecules binding arginine methyltransferase PRMT1 – biochemical, small-molecule microarray, 635 nm fluorescence, primary screen (AID 1088).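 Also: binding of Prmt1 protein to compounds spotted on small-molecule microarray slides.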 The following applies: higher = more signal.
Assay [12] in a line: growth effects on S. cerevisiae YJM789 – YJM789 clinical isolate, OD600, 24 h, basal, primary screen (AID 1089).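 Also: growth of clinical yeast isolate S. cerevisiae YJM 789 seeded 1000 cells per well; test concentration not given here.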 The following applies: higher = more signal, called active from +8 up or from −8 down.
The nature of assay [13]: S. pombe growth modifiers, basal conditions – strain 972, OD600, 24 h, no modulator, primary screen (AID 1090).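 Also: basal condition with compound alone and no growth modifier present; test concentration not given here.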 The following applies: S. pombe 972 growth, higher = more signal, called active from +8 up or from −8 down.
A short description of assay [14]: budding yeast growth modifiers under rapamycin – strain BY4716, OD600, 96 h, primary screen (AID 1091). Also: test concentration not given here. The following applies: S. cerevisiae BY4716 + rapamycin, higher = more signal, called active from +8 up or from −8 down.
For assay [15], the target named is Torsin-1A-interacting protein 2 (Homo sapiens) (UniProt Q8NFQ8). The assay is described as follows: small molecules binding lysate-expressed LULL1 – cell lysate, human LULL1 lysate, 635/667 nm fluorescence, primary screen (AID 1092).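 Also: probe is lysate of COS7 cells overexpressing human LULL1; score merges per-feature 667 nm fluorescence with signal-to-noise.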 The following applies: small-molecule microarray, hLULL1 lysate binding, 635 nm fluorescence; higher = more signal.
Assay [16] is described as follows: optical density change of DRC41 E. coli – strain DRC41, OD650, 24 h, E. coli filamentation project, primary screen (AID 1093).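 Also: MC1000 strain lacking acrAB efflux and sulA so SOS filamentation is blocked; test concentration not given here.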 The following applies: E. coli DRC41 growth, higher = more signal, called active from +8 up or from −8 down.
Assay [17] is described as follows: probe aLefty2 binding to arrayed compounds – biochemical, biotinylated probe, 635/667 nm fluorescence, primary screen (AID 1094).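 Also: score merges spot fluorescence near 667 nm with spot signal-to-noise ratio.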 The following applies: small-molecule microarray, higher = more signal.
For assay [18], the system named is Noggin (protein binding on small-molecule microarray). The assay is described as follows: small molecules binding Noggin protein – biochemical, 635/667 nm fluorescence, primary screen (AID 1095).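 Also: score merges 667 nm feature fluorescence with signal to noise over triplicate slides.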 The following applies: 635 nm fluorescence, higher = more signal.
Assay [19] deals with Neurogenic locus notch homolog protein 3 (Homo sapiens) (UniProt Q9UM47). The assay is described as follows: small molecules binding NOTCH3 protein – biochemical, 635/667 nm fluorescence, primary screen (AID 1096). The following applies: small-molecule microarray, 635 nm fluorescence, higher = more signal.
Assay [20] in a line: probe aEGFR binding to arrayed compounds – biochemical, biotinylated probe, 635/667 nm fluorescence, primary screen (AID 1097).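 Also: probe is a biotinylated anti-EGFR antibody binding compounds printed on slides; score combines fluorescence near 667 nm and signal to noise of each spot.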 The following applies: small-molecule microarray, higher = more signal.

Pro-neuregulin-1, membrane-bound isoform (Homo sapiens), sequence (Q02297 whole entry, looked up, the tested form may be a part, canonical isoform): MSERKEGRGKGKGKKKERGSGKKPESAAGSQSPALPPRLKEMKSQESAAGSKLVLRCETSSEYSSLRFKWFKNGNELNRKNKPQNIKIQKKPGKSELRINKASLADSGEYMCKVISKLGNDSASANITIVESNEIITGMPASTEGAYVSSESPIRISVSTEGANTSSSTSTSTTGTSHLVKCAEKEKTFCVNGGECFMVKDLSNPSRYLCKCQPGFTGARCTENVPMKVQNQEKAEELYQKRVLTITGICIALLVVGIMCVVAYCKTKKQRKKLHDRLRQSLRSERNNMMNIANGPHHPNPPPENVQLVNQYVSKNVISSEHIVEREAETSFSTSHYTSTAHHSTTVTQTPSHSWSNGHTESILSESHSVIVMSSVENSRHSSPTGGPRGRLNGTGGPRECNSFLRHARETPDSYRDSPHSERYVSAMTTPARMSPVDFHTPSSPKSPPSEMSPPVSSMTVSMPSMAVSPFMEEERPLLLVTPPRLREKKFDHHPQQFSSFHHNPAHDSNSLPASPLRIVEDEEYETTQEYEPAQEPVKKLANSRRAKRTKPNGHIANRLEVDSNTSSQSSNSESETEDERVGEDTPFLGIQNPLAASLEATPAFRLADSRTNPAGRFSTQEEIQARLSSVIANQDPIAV
Neurogenic locus notch homolog protein 2 (Homo sapiens), sequence (Q04721 whole entry, looked up, canonical isoform): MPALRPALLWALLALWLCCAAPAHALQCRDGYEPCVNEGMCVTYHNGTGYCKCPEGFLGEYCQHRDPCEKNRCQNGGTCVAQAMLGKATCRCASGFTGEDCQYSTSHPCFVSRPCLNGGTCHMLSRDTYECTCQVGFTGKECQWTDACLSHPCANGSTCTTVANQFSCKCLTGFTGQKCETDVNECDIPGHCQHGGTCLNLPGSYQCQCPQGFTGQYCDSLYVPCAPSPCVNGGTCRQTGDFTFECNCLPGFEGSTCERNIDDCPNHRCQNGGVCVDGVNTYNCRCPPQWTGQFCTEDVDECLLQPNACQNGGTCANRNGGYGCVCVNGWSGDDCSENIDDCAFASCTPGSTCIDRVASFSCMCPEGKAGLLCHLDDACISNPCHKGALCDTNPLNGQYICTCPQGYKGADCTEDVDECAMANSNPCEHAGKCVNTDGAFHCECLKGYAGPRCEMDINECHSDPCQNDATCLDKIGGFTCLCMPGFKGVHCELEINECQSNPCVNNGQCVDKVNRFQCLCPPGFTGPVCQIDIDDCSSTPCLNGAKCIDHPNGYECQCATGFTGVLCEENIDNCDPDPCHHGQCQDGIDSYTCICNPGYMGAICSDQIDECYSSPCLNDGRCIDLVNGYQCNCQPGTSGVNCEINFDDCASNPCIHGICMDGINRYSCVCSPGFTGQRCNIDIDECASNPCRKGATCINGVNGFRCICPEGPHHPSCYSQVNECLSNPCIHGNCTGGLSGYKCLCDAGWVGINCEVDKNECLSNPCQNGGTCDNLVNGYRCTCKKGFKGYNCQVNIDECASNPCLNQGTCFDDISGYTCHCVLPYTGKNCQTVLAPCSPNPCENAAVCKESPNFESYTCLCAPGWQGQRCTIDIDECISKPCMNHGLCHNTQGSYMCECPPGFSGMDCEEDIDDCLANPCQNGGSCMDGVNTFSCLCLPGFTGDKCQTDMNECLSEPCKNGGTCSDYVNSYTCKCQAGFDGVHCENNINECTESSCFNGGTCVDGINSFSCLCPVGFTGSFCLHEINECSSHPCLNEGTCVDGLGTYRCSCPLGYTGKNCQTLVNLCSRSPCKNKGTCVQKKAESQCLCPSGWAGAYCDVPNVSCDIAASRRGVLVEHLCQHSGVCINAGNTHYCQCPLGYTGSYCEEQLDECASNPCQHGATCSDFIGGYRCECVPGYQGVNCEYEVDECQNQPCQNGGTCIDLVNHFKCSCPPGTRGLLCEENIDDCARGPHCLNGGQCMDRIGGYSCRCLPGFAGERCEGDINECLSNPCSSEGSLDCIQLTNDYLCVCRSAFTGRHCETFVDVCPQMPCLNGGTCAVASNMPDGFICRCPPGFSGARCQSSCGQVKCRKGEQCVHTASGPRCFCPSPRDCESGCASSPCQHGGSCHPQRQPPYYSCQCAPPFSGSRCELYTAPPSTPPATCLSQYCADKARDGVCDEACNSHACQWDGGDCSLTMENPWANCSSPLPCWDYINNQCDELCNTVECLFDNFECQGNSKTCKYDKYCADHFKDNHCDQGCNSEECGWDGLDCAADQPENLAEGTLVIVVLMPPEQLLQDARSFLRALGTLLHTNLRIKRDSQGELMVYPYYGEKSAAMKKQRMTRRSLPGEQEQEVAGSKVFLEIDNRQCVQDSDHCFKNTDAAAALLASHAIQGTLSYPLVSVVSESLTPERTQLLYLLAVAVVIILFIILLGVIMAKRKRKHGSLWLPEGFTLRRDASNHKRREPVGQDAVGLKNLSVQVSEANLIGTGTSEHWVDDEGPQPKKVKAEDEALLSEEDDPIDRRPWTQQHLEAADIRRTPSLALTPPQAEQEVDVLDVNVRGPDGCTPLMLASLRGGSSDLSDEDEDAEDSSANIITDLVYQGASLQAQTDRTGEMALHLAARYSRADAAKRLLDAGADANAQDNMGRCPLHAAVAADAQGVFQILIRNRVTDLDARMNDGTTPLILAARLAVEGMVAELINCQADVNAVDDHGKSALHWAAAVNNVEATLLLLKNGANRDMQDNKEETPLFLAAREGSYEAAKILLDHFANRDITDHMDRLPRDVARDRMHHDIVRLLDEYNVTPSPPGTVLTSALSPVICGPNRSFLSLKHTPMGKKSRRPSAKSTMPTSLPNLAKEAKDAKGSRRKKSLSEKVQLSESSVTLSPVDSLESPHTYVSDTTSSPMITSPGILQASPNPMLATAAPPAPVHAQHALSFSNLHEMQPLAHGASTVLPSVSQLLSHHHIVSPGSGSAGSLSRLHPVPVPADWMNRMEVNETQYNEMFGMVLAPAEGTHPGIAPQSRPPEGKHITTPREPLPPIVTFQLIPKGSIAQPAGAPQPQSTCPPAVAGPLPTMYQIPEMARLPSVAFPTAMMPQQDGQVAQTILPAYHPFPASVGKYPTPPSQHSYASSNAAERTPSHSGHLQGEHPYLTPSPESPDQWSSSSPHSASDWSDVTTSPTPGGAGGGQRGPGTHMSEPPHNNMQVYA
Torsin-1A-interacting protein 2 (Homo sapiens), sequence (Q8NFQ8 whole entry, looked up): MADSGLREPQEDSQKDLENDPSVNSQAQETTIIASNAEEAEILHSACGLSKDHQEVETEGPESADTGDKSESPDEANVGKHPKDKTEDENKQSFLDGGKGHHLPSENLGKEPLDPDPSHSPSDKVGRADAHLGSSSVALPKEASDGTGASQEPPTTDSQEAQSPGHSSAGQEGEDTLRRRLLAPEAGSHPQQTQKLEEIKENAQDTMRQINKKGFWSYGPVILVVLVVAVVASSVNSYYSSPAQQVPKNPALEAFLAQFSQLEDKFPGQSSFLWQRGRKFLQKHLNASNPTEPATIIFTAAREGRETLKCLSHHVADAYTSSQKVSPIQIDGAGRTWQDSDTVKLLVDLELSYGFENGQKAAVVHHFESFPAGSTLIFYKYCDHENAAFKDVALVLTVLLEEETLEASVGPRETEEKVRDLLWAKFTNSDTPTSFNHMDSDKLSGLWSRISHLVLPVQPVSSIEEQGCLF

For `COC(=O)[C@@]1(Cc2ccccc2)[C@@H]2C(=CC(=O)[C@H]2CC(=O)C(=O)N(C)C)CN1C(=O)c1ccccc1`, the composite z-score was 0.152 in [1]; -0.0069 in assay [2]; 0.305 in assay [3]; 1.21 in assay [4]; 1.39 in assay [5]; 1.98 in [6]. In addition, the composite z-score in assay [7] came out at 1.32; in assay [9], 0.962; in assay [10] it was 0.113; in assay [11], 0.777; in [15] it was 3.22; in assay [17] it was 0.262. Moreover, the composite z-score in assay [18] was -0.434; in assay [19], 1.06; in assay [20], 0.156. Also, the z-score in [8] was -1.26 (inactive); in assay [12] it was -1.06 (inactive); in [13] it was 0.378 (inactive); in [14] it was -0.251 (inactive); in assay [16], 0.844 (inactive).

In the case of `COc1ccc([Si](C)(C)[C@@H]2[C@@H](CCO)O[C@]3(C(=O)N(Cc4ccc(N5CCCCC5=O)cc4)c4ccccc43)[C@H]2C)cc1`, the composite z-score in [1] is -0.343; in [2], 0.299; in assay [3] it was 0.0344; in assay [4], 0.913; in assay [5], 0.0177; in assay [6], 0.919. The composite z-score is 1.15 in assay [7]; 0.203 in assay [9]; 0.0373 in assay [10]; 1.53 in assay [11]; 2.09 in assay [15]; -0.181 in [17]. In addition, the composite z-score is 0.731 in assay [18], 1.11 in assay [19] and -0.0828 in assay [20]. Besides, the z-score in assay [8] was -4.78 (inactive); in assay [12], -0.102 (inactive); in assay [13], 0.0767 (inactive); in [14], 3.05 (inactive); in assay [16], 1.2 (inactive).

Regarding `O=C1C=C(c2ccccc2)C(=O)c2ccc([C@H]3Oc4ccccc4S(=O)(=O)N4CCC[C@@H]34)cc21`, the composite z-score in assay [1] is -0.292; in [2], -0.303; in assay [3], -0.116; in assay [4] it was -0.0019; in [5], -0.405; in assay [6] it was -0.775. Moreover, the composite z-score is -0.87 in assay [7]; -0.024 in assay [9]; 0.0659 in assay [10]; -0.208 in assay [11]; -1.27 in assay [15]; -0.18 in assay [17]. Moreover, the composite z-score in assay [18] is -0.144; in assay [19], -0.272; in [20], -0.119. Further, the z-score in assay [8] was 2.5 (inactive); in assay [12], -0.818 (inactive); in assay [13], -14.9 (active); in [14], 0.696 (inactive); in [16] it was 1.66 (inactive).

For `CC(C)C[C@@H]1NC(=O)[C@@H]2C[C@H](C(=O)NCCCCN(C)C)[C@H](c3cccc(OCCO)c3)N2C1=O`, the composite z-score is 0.0116 in assay [1]; 1.47 in assay [2]; -0.143 in [3]; -0.242 in assay [4]; -0.416 in assay [5]; 0.204 in [6]. For the same molecule, the composite z-score in [7] is 1.19; in assay [9] it was -0.612; in assay [10], -0.192; in assay [11], 0.751; in assay [15], 2.85; in assay [17], -0.0258. For the same molecule, the results for the composite z-score in [18], in [19] and in assay [20] were 0.592, -0.087 and -0.183, respectively. The z-score is 6.17 (inactive) in assay [8]; -1.01 (inactive) in [12]; 0.162 (inactive) in [13]; -1.01 (inactive) in [14]; 0.659 (inactive) in [16].

For `CC(C)C(CO)N1C(=O)[C@@H]2C3C(=O)OCCC/C=C\[C@H]3OC23C=CCN(C(C)(C)C)C(=O)[C@@H]13` (stereo not given in full), the composite z-score is -0.0102 in assay [1]; -0.311 in assay [2]; -0.133 in assay [3]; -0.394 in assay [4]; -1.02 in [5]; -0.596 in assay [6]. In addition, the composite z-score was 1.06 in assay [7]; -0.418 in [9]; 0.0274 in assay [10]; -0.429 in assay [11]; 0.895 in assay [15]; -0.259 in [17]. The values for the composite z-score in assay [18], in [19] and in assay [20] were -0.733, -0.354 and -0.259, respectively. The z-score in [8] was -0.241 (inactive); in [12], 0.465 (inactive); in assay [13], -0.415 (inactive); in assay [14], 0.0032 (inactive); in assay [16] it was -0.787 (inactive).
